# Assay results reported in PubChem BioAssay AID1159580 (chemical genetic matrix, 2015).
# Among all 5,500 compounds or so, about 2,000 (36%) were called active. About 18% were inconclusive and are not listed. This is one part of the list. A number with no mark means an inactive call. Cut-off read from the data, not from the text of the source: active = normalized growth mostly below about 0.91 (no sharp cut-off); inconclusive = no clear call, values can overlap the other calls; inactive = mostly above about 0.92.
# Assay: chemical genetic growth profiling, strain panel (AID 1159580);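 note: tested at 20 µM; growth read once vehicle control cultures reached saturation at 30 °C; 1 = growth at the plate median or of vehicle wells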
# Details: growth OD
# [1] = S. cerevisiae deletion strains, locus YAL013W, strain DEP1, stronger effect = lower value
# [2] = S. cerevisiae deletion strains, locus YDR150W, strain NUM1, stronger effect = lower value
# [3] = S. cerevisiae deletion strains, locus YGR078C, strain PAC10, stronger effect = lower value
# [4] = S. cerevisiae deletion strains, locus YGR229C, strain SMI1, stronger effect = lower value
# [5] = S. cerevisiae deletion strains, locus YMR307W, strain GAS1, stronger effect = lower value
# [6] = S. cerevisiae deletion strains, locus YNL153C, strain GIM3, stronger effect = lower value
# [7] = S. cerevisiae deletion strains, locus YNL322C, strain KRE1, stronger effect = lower value
# [8] = S. cerevisiae deletion strains, locus YPL055C, strain LGE1, stronger effect = lower value
# [9] = S. cerevisiae deletion strains, locus YPL241C, strain CIN2, stronger effect = lower value
# [10] = S. cerevisiae deletion strains, locus YBR229C, strain ROT2, stronger effect = lower value
# [11] = S. cerevisiae deletion strains, locus YDL101C, strain DUN1, stronger effect = lower value
# [12] = S. cerevisiae deletion strains, locus YDL134C, strain PPH21, stronger effect = lower value
# [13] = S. cerevisiae deletion strains, locus YEL061C, strain CIN8, stronger effect = lower value
# [14] = S. cerevisiae deletion strains, locus YHR030C, strain SLT2, stronger effect = lower value
# [15] = S. cerevisiae deletion strains, locus YHR087W, strain rtc3, stronger effect = lower value
# [16] = S. cerevisiae deletion strains, locus YJR043C, strain POL32, stronger effect = lower value
# [17] = S. cerevisiae deletion strains, locus YJR075W, strain HOC1, stronger effect = lower value
# [18] = S. cerevisiae deletion strains, locus YLR039C, strain RIC1, stronger effect = lower value
# [19] = S. cerevisiae deletion strains, locus YLR058C, strain SHM2 (second series), stronger effect = lower value
# [20] = S. cerevisiae deletion strains, locus YLR085C, strain ARP6, stronger effect = lower value
# [21] = S. cerevisiae deletion strains, locus YLR262C, strain YPT6, stronger effect = lower value
# [22] = S. cerevisiae deletion strains, locus YML094W, strain GIM5, stronger effect = lower value
# [23] = S. cerevisiae deletion strains, locus YMR219W, strain ESC1, stronger effect = lower value
# [24] = S. cerevisiae deletion strains, locus YMR263W, strain SAP30, stronger effect = lower value
# [25] = S. cerevisiae deletion strains, locus YNL298W, strain CLA4 (second series), stronger effect = lower value
# [26] = S. cerevisiae deletion strains, locus YNR030W, strain Alg12, stronger effect = lower value
# [27] = S. cerevisiae deletion strains, locus YPR135W, strain CTF4, stronger effect = lower value
smiles,measurement,setting,value
CCCC[N+]1(C)C2CC(OC(=O)[C@H](CO)c3ccccc3)CC1C1OC12 (stereo not given in full),normalized growth,[1],1
same,normalized growth,"S. cerevisiae deletion strains, locus YAL040C, strain CLN3, stronger effect = lower value",1.05
same,normalized growth,"S. cerevisiae deletion strains, locus YCL061C, strain MRC1 (second series), stronger effect = lower value",0.996
same,normalized growth,[2],1
same,normalized growth,"S. cerevisiae deletion strains, locus YDR363W, strain ESC2, stronger effect = lower value",0.999
same,normalized growth,"S. cerevisiae deletion strains, locus YER002W, strain NOP16, stronger effect = lower value",1.01
same,normalized growth,[3],0.989
same,normalized growth,[4],1.02
same,normalized growth,[5],0.976
same,normalized growth,[6],0.987
same,normalized growth,"S. cerevisiae deletion strains, locus YNL175C, strain NOP13, stronger effect = lower value",1.02
same,normalized growth,"S. cerevisiae deletion strains, locus YNL197C, strain WHI3, stronger effect = lower value",0.989
same,normalized growth,"S. cerevisiae deletion strains, locus YNL224C, strain SQS1, stronger effect = lower value",0.99
same,normalized growth,[7],0.998
same,normalized growth,"S. cerevisiae deletion strains, locus YOR083W, strain WHI5 (second series), stronger effect = lower value",0.99
same,normalized growth,[8],0.987
same,normalized growth,[9],1
Cc1cc(NC(=O)C(Cl)(Cl)Cl)n(-c2ccccc2)n1,normalized growth,[1],0.984
same,normalized growth,[10],0.987
same,normalized growth,[11],0.995
same,normalized growth,[12],0.936
same,normalized growth,[2],0.898
same,normalized growth,[13],0.994
same,normalized growth,[3],0.984
same,normalized growth,[14],0.888
same,normalized growth,[15],0.97
same,normalized growth,"S. cerevisiae deletion strains, locus YJL187C, strain SWE1, stronger effect = lower value",0.979
same,normalized growth,[16],0.987
same,normalized growth,[17],1
same,normalized growth,[18],0.678 (active)
same,normalized growth,[19],0.985
same,normalized growth,[20],0.948
same,normalized growth,[21],0.728 (active)
same,normalized growth,[22],1.02
same,normalized growth,[23],0.991
same,normalized growth,[24],0.982
same,normalized growth,[5],1.02
same,normalized growth,"S. cerevisiae deletion strains, locus YNL128W, strain TEP1, stronger effect = lower value",0.975
same,normalized growth,[6],1
same,normalized growth,[25],0.978
same,normalized growth,[7],0.97
same,normalized growth,[26],0.974
same,normalized growth,"S. cerevisiae deletion strains, locus YOL006C, strain TOP1, stronger effect = lower value",0.864
same,normalized growth,[8],1.04
same,normalized growth,[9],1
same,normalized growth,[27],0.838
same,normalized growth,"S. cerevisiae strains, strain wild type, stronger effect = lower value",0.96
O=C(Nc1c(Br)c(C2CC2)nn1-c1ccccc1)C(Cl)(Cl)Cl,normalized growth,"S. cerevisiae deletion strains, locus YAR019C, strain CDC15, stronger effect = lower value",0.92
same,normalized growth,"S. cerevisiae deletion strains, locus YBL105C, strain PKC1, stronger effect = lower value",0.913
same,normalized growth,"S. cerevisiae deletion strains, locus YBR135W, strain CKS1, stronger effect = lower value",0.914
same,normalized growth,"S. cerevisiae deletion strains, locus YBR136W, strain MEC1, stronger effect = lower value",0.923
same,normalized growth,"S. cerevisiae deletion strains, locus YBR160W, strain CDC28, stronger effect = lower value",0.92
same,normalized growth,"S. cerevisiae deletion strains, locus YDL017W, strain CDC7, stronger effect = lower value",0.929
same,normalized growth,"S. cerevisiae deletion strains, locus YDL028C, strain MPS1, stronger effect = lower value",0.93
same,normalized growth,[11],0.927
same,normalized growth,"S. cerevisiae deletion strains, locus YDL108W, strain KIN28, stronger effect = lower value",0.925
same,normalized growth,"S. cerevisiae deletion strains, locus YDL132W, strain cdc53, stronger effect = lower value",0.917
same,normalized growth,"S. cerevisiae deletion strains, locus YDL214C, strain PRR2, stronger effect = lower value",0.897
same,normalized growth,"S. cerevisiae deletion strains, locus YDR052C, strain DBF4, stronger effect = lower value",0.918
same,normalized growth,"S. cerevisiae deletion strains, locus YDR054C, strain cdc34, stronger effect = lower value",0.921
same,normalized growth,"S. cerevisiae deletion strains, locus YDR226W, strain ADK1, stronger effect = lower value",0.909
same,normalized growth,"S. cerevisiae deletion strains, locus YDR477W, strain SNF1, stronger effect = lower value",0.826
same,normalized growth,"S. cerevisiae deletion strains, locus YER123W, strain YCK3, stronger effect = lower value",0.769
same,normalized growth,"S. cerevisiae deletion strains, locus YER133W, strain GLC7, stronger effect = lower value",0.802
same,normalized growth,"S. cerevisiae deletion strains, locus YFL009W, strain cdc4, stronger effect = lower value",0.92
same,normalized growth,"S. cerevisiae deletion strains, locus YFL029C, strain CAK1, stronger effect = lower value",0.92
same,normalized growth,"S. cerevisiae deletion strains, locus YFR003C, strain YPI1, stronger effect = lower value",0.922
same,normalized growth,"S. cerevisiae deletion strains, locus YFR019W, strain FAB1, stronger effect = lower value",0.932
same,normalized growth,"S. cerevisiae deletion strains, locus YFR028C, strain CDC14, stronger effect = lower value",0.908
same,normalized growth,"S. cerevisiae deletion strains, locus YGR040W, strain KSS1, stronger effect = lower value",0.784
same,normalized growth,"S. cerevisiae deletion strains, locus YGR052W, strain FMP48, stronger effect = lower value",0.856
same,normalized growth,"S. cerevisiae deletion strains, locus YGR092W, strain DBF2, stronger effect = lower value",0.693
same,normalized growth,[14],0.896
same,normalized growth,"S. cerevisiae deletion strains, locus YHR079C, strain IRE1, stronger effect = lower value",0.919
same,normalized growth,"S. cerevisiae deletion strains, locus YHR082C, strain KSP1, stronger effect = lower value",0.919
same,normalized growth,"S. cerevisiae deletion strains, locus YHR205W, strain SCH9, stronger effect = lower value",0.821
same,normalized growth,"S. cerevisiae deletion strains, locus YIL147C, strain SLN1, stronger effect = lower value",0.932
same,normalized growth,"S. cerevisiae deletion strains, locus YJL095W, strain BCK1, stronger effect = lower value",0.824
same,normalized growth,"S. cerevisiae deletion strains, locus YJL128C, strain PBS2, stronger effect = lower value",0.908
same,normalized growth,"S. cerevisiae deletion strains, locus YJL157C, strain FAR1, stronger effect = lower value",0.904
same,normalized growth,"S. cerevisiae deletion strains, locus YJR016C, strain ILV3, stronger effect = lower value",0.929
same,normalized growth,"S. cerevisiae deletion strains, locus YJR066W, strain TOR1 (second series), stronger effect = lower value",0.832
same,normalized growth,"S. cerevisiae deletion strains, locus YJR066W, strain TOR1, stronger effect = lower value",0.86
same,normalized growth,"S. cerevisiae deletion strains, locus YKL048C, strain ELM1, stronger effect = lower value",0.802 (active)
same,normalized growth,"S. cerevisiae deletion strains, locus YKL067W, strain YNK1, stronger effect = lower value",0.897
same,normalized growth,"S. cerevisiae deletion strains, locus YKL101W, strain HSL1, stronger effect = lower value",0.882
same,normalized growth,"S. cerevisiae deletion strains, locus YKL193C, strain SDS22, stronger effect = lower value",0.921
same,normalized growth,"S. cerevisiae deletion strains, locus YKL203C, strain TOR2, stronger effect = lower value",0.879
same,normalized growth,"S. cerevisiae deletion strains, locus YLR113W, strain HOG1, stronger effect = lower value",0.858 (active)
same,normalized growth,"S. cerevisiae deletion strains, locus YLR133W, strain CKI1, stronger effect = lower value",0.871
same,normalized growth,"S. cerevisiae deletion strains, locus YLR403W, strain SFP1, stronger effect = lower value",0.714
same,normalized growth,"S. cerevisiae deletion strains, locus YML070W, strain DAK1, stronger effect = lower value",0.901
same,normalized growth,"S. cerevisiae deletion strains, locus YMR001C, strain CDC5, stronger effect = lower value",0.922
same,normalized growth,"S. cerevisiae deletion strains, locus YMR205C, strain PFK2 (second series), stronger effect = lower value",0.883
same,normalized growth,"S. cerevisiae deletion strains, locus YMR277W, strain FCP1, stronger effect = lower value",0.915
same,normalized growth,"S. cerevisiae deletion strains, locus YNL006W, strain LST8, stronger effect = lower value",0.921
same,normalized growth,"S. cerevisiae deletion strains, locus YNL020C, strain ARK1, stronger effect = lower value",0.878
same,normalized growth,"S. cerevisiae deletion strains, locus YNL161W, strain CBK1, stronger effect = lower value",0.925
same,normalized growth,"S. cerevisiae deletion strains, locus YNL183C, strain NPR1, stronger effect = lower value",0.864
same,normalized growth,"S. cerevisiae deletion strains, locus YNL207W, strain RIO2, stronger effect = lower value",0.928
same,normalized growth,"S. cerevisiae deletion strains, locus YNL222W, strain SSU72, stronger effect = lower value",0.928
same,normalized growth,"S. cerevisiae deletion strains, locus YNL307C, strain MCK1 (second series), stronger effect = lower value",0.812
same,normalized growth,"S. cerevisiae deletion strains, locus YOL078W, strain AVO1, stronger effect = lower value",0.912
same,normalized growth,"S. cerevisiae deletion strains, locus YOL136C, strain PFK27, stronger effect = lower value",0.895
same,normalized growth,"S. cerevisiae deletion strains, locus YOR061W, strain CKA2, stronger effect = lower value",0.872
same,normalized growth,"S. cerevisiae deletion strains, locus YOR119C, strain RIO1, stronger effect = lower value",0.822
same,normalized growth,"S. cerevisiae deletion strains, locus YOR231W, strain MKK1, stronger effect = lower value",0.898
same,normalized growth,"S. cerevisiae deletion strains, locus YOR329C, strain SCD5, stronger effect = lower value",0.925
same,normalized growth,"S. cerevisiae deletion strains, locus YPL031C, strain PHO85, stronger effect = lower value",0.814
same,normalized growth,"S. cerevisiae deletion strains, locus YPL153C, strain RAD53, stronger effect = lower value",0.82
same,normalized growth,"S. cerevisiae deletion strains, locus YPL204W, strain HRR25, stronger effect = lower value",0.735
same,normalized growth,"S. cerevisiae deletion strains, locus YPL209C, strain IPL1, stronger effect = lower value",0.922
same,normalized growth,"S. cerevisiae deletion strains, locus YPL256C, strain CLN2, stronger effect = lower value",0.961
same,normalized growth,"S. cerevisiae deletion strains, locus YPR025C, strain CCL1, stronger effect = lower value",0.923
same,normalized growth,"S. cerevisiae deletion strains, locus YPR106W, strain ISR1, stronger effect = lower value",0.935
same,normalized growth,"S. cerevisiae deletion strains, locus YPR111W, strain DBF20, stronger effect = lower value",0.925
same,normalized growth,"S. cerevisiae deletion strains, strain NNK1, stronger effect = lower value",0.944
same,normalized growth,"S. cerevisiae deletion strains, strain TSCII, stronger effect = lower value",0.92
CC(=O)Nc1cccc(-n2nnc(SCc3ccccc3)n2)c1,normalized growth,[1],1.02
same,normalized growth,[10],1.01
same,normalized growth,"S. cerevisiae deletion strains, locus YCL061C, strain MRC1, stronger effect = lower value",1.03
same,normalized growth,[11],0.995
same,normalized growth,[12],0.988
same,normalized growth,[2],1.03
same,normalized growth,[13],1
same,normalized growth,[3],1.02
same,normalized growth,[4],0.986
same,normalized growth,[14],1.06
same,normalized growth,[15],0.988
same,normalized growth,[16],1.02
same,normalized growth,[17],1.03
same,normalized growth,[18],0.976
same,normalized growth,[19],0.997
same,normalized growth,[20],0.949
same,normalized growth,[21],1.1
same,normalized growth,[22],0.982
same,normalized growth,[23],0.993
same,normalized growth,[24],1.01
same,normalized growth,[6],1.02
same,normalized growth,[25],1.01
same,normalized growth,[7],1.01
same,normalized growth,[26],1.01
same,normalized growth,[8],0.968
same,normalized growth,[9],0.958
same,normalized growth,[27],1.08
